The entries come from a sample that favours hits as a whole.
Tb PFK inh: T. brucei PFK enzyme inhibition; T. brucei PFK, ADP-Glo luminescence; Potency, µM (highest dose often 57.5 µM), without a hit: top-dose activity, negative = inhibition, usual class: inhibitors; hit rate 0.17% among 330,000; O15648;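 also: potency is read from the fitted curve at half-maximal effect; 0% = uninhibited 1x PFK enzyme wells and -100% = no-enzyme wells; nearly all actives have a fitted effect of over 60% in size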
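Compounds were pin-transferred as a titration series up to 57 uM into substrate buffer (0.5 mM F6P, 0.1 mM ATP, pH 8.0), then 1.25 nM PFK was added and reactions ran 45 min before ADP-Glo detection.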
PI5P4Ka inh: PI5P4K alpha (human) kinase inhibition. PI5P4Kalpha enzyme, ADP-Glo luminescence, 60 min; hits give low values. max response, %. hit rate 1.2% among 330,000. AID 652105; active = max response of -50% or lower; inconclusive = between -30% and -50%; inactive = -30% or higher; also: value at the top dose of about 77 µM
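Controls without substrate or without enzyme flank wells where PI5P4Kalpha converts substrate using 5 microM ATP (final). Incubation lasts 60 minutes at room temperature; ADP formed is read by ADP-Glo luminescence.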
Tb PGK inh: blocks T. brucei phosphoglycerate kinase; Potency, µM (top dose mostly 57.5 µM), without a hit: at the top dose activity change, negative = inhibition, hits mostly inhibitors; PGK/GAPDH coupled, Kinase-Glo luminescence, 60 min; hit rate 0.043% among 380,000; P07378; AID 602233; also: potency is read from the fitted curve at half-maximal effect; nearly all actives have a fitted effect of over 60% in size
Target sequence (P07378 whole entry, looked up): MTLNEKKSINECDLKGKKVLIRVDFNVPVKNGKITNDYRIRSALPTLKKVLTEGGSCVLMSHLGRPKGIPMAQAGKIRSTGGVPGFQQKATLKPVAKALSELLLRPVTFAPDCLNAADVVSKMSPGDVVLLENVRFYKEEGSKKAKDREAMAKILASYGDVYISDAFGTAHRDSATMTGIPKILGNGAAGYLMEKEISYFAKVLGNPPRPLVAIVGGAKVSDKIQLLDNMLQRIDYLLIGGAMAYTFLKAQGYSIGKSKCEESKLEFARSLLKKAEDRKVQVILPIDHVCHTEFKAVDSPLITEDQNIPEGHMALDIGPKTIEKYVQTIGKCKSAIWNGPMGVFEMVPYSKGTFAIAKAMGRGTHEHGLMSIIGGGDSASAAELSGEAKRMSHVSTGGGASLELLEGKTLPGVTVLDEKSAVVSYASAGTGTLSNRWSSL
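Luminescent ATP detection (Kinase-Glo Plus) follows a 60-minute room-temperature incubation, with wells lacking PGK as controls. Buffer: 100 mM TEA (pH 7.6), 5 mM MgCl2, 0.01% Tween-20. Coupling enzyme GAPDH (100 nM final) supplies unstable 1,3-BPG in-well.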
PI4K2A inh: blocks human PI4K2A kinase activity; activity change, negative = inhibition, % at 76.9 µM; Q9BTU6; AID 1346378; hit rate 0.13% among 420,000; purified PI4K2A, ADP-Glo luminescence, 1 h; hits give low values; in the data active = activity change below about -50%; inconclusive = mostly about -30% to -49%;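 also: -100% = wells without enzyme as full effect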
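PI4K2A activity was measured by ADP-Glo luminescence: enzyme (4 ug/mL stock) and phosphatidylinositol (1.2 mM stock) in Tris pH 7.5/MgCl2/EGTA/Triton X-100 buffer were reacted with ATP (300 microM stock) for one hour at ambient temperature.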
Pin1 inhibitor: blocks the human prolyl isomerase Pin1; Potency, µM (highest dose often 115 µM), without a hit: at the top dose activity, negative = inhibition, most hits filed as inhibitors; Q13526; hit rate 0.009% among 390,000; Pin1 FP peptide displacement, HiFluor488, 10 min; active = well fitted inhibition curve with a large enough effect in the polarisation, with a control signal flat, not every such curve was filed as active; inconclusive = small, poorly fitted or top-dose-only effect, or effect the other way, or a change in a side signal; inactive = no such curve, though single readings can be large or run the other way; the % refers to the polarisation; also: potency is read from the fitted curve at half-maximal effect
Target sequence (Q13526 whole entry, looked up): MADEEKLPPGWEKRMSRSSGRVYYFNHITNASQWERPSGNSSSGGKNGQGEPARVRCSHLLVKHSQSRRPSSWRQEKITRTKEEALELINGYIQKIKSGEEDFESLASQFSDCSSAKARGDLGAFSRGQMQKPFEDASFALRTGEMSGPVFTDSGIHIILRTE
Starred values were filed as active, the others as inactive; i = inactive; ? = inconclusive; . = no result shown; ! = repeats disagree. Unless noted, calls follow the shape of the dose curve; as a rule, active = well fitted curve in the direction sought with a large enough effect; inconclusive = small, poorly fitted or top-dose-only effect, or another doubt; inactive = no such curve, though single readings can be large; an effect the other way counts as inactive or inconclusive. Unless noted, % is scaled to controls: 0 for no effect and ±100 for the full control effect.

SMILES	Tb PFK inh	PI5P4Ka inh	Tb PGK inh	PI4K2A inh	Pin1 inhibitor
COc1cc(CN=C(C)c2c(O)n(C3CCCCC3)c(=O)[nH]c2=O)cc(OC)c1	-4%	1	2%	-3	10%
CSc1ccc(C(c2c(O)c3ccccc3oc2=O)c2c(C)n(C)n(-c3ccccc3)c2=O)cc1 (configuration not stated)	1%	-1	-1%	-7	27%
NCCc1cc(O)c(O)cc1O	.	-76*	-21%	?	?
COc1ccccc1/C=C1\C(=O)NC(=S)N(c2ccccc2)C1=O	-4%	-55*	-2%	-1	3%
Cc1cc(/C=C2\C(=O)NC(=O)N(c3ccc(Br)cc3)C2=O)c(C)n1-c1cc(C(=O)O)cc(C(=O)O)c1	-21%	-77*	14µM*	-15	?
O=C(O)CCn1cc(C=C2C(=O)NC(=S)NC2=O)c(-c2cc3ccccc3oc2=O)n1	-4%	-71*	-19%	-8	-2%
O=C1C(Cl)=CC(=Nc2ccc(O)cc2)C=C1Cl	-27%	-98*	1%	-8	-16%
Oc1ccc(/C=N/NP(=S)(c2ccccc2)c2ccccc2)c(O)c1O	1%	-51*	-1%	-5	1%
C1CN2CCC1CC2	.	.	.	5	.
CCOc1cc(/C=C2/C(=O)NC(=O)N(c3ccc(CC)cc3)C2=O)ccc1OC(=O)c1cccs1	0%	-70*	-7%	-16	17%
CCOC(=O)C1=C(N)OC2=C(C(=O)CCC2)C12C(=O)N1c3c(ccc(C)c32)C(C)=CC1(C)C (configuration not stated)	0%	3	2%	-4	0%
COc1ccc(/C=C2/C(=O)NC(=S)N(C3CC3)C2=O)cc1CN1C(=O)c2ccccc2C1=O	6%	-88*	-2%	-8	3%
CCN(CC)CCN=C(C)c1c(O)n(-c2ccccc2OC)c(=O)[nH]c1=O	3%	-2	-1%	7	14%
COc1ccccc1-n1c(O)c(/C=N/NC(=S)Nc2ccccc2)c(=O)[nH]c1=S	-16%	-61*	0%	-5	59%
O=C1NC(=O)N(Cc2ccco2)C(=O)/C1=C/c1ccc(-c2cccc([N+](=O)[O-])c2)o1	-27%	-80*	?	?	?
Cc1ccc(N2C(=O)NC(=O)/C(=C/c3cnc(-c4ccccc4)nc3)C2=O)cc1C	0%	-52*	3%	-7	?
O=C1NC(=O)N(c2ccc3c(c2)OCO3)C(=O)/C1=C\c1ccc(-c2ccccc2C(=O)O)o1	-23%	-52*	-19%	-20	?
N#CC1=C(N)Oc2c(c(=O)sc3ccccc23)C1c1cccnc1 (configuration not stated)	-2%	-63*	i	1	13%
O=[N+]([O-])c1ccc(C(=Nc2ccccc2)N2CC2)cc1	.	6	i	-1	-3%
O=C1NC(=O)C(=Cc2ccc3ccccc3c2)C(=O)N1	-3%	-79*	1%	?	8%
CCCCCn1c(=O)c(C(=O)Nc2nc3ccccc3[nH]2)c(O)c2ccccc21	1%	-20	i	2	-3%
COc1ccccc1N1C(=O)NC(=O)/C(=C/c2ccc3c4c(cccc24)CC3)C1=O	-4%	-58*	-13%	-6	?
COc1cc(/C=C2/C(=O)NC(=O)N(c3ccccc3)C2=O)ccc1O	16%	-59*	i	-6	?
COc1ccc(N2C(=O)NC(=O)/C(=C\c3ccc([N+](=O)[O-])s3)C2=O)cc1	-12%	-63*	-15%	0	?
O=C1NC(=O)N(c2ccccc2F)C(=O)/C1=C/c1ccc(Sc2nc3ccccc3[nH]2)o1	?	-86*	?	?	?
SMILES	Tb PFK inh	PI5P4Ka inh	Tb PGK inh	PI4K2A inh	Pin1 inhibitor
COc1ccccc1N1CCN(Cc2ccc(Br)cc2)CC1	-3%	6	i	4	-2%
Cc1cccc(N2C(=O)NC(=O)/C(=C\c3cnc(-c4ccccc4)nc3)C2=O)c1	0%	-51*	i	-5	?
CN(C)C1(CNC(=O)Nc2ccc(Cl)c(Cl)c2)CCCCC1	-6%	7	-10%	1	-6%
COc1ccc(Cn2c(O)c(/C=N/NC(=O)c3ccccc3O)c(=O)[nH]c2=O)cc1	0%	-11	-2%	-4	19%
O=C(O)c1cc2ccccc2oc1=O	-3%	-2	3%	0	2%
Cc1nn(Cc2ccc(Cl)cc2Cl)c(Cl)c1C(=O)NC1CCCc2ccccc21 (configuration not stated)	1%	-1	?	0	-2%
COc1ccc(N2C(=O)NC(=O)/C(=C/c3ccc([N+](=O)[O-])s3)C2=O)cc1	-11%	-77*	?	?	?
C=CCN1C(=O)NC(=O)/C(=C/c2cnc(SC)nc2)C1=O	2%	-57*	-8%	-9	4%
COc1ccccc1N1C(=O)NC(=O)/C(=C/c2ccc([N+](=O)[O-])s2)C1=O	?	-63*	-15%	-11	.
CCN(CC)S(=O)(=O)c1ccc(NN=C(C#N)C#N)cc1	4%	-58*	-1%	-10	1%
CN1CCN(C(=O)OC2c3nccnc3C(=O)N2c2ccc(Cl)cn2)CC1 (configuration not stated)	-1%	.	.	.	.
COc1cccc(CN2CCN(C(=O)COc3ccc4ccccc4c3)CC2)c1	4%	8	i	1	-1%
O=S1c2ccccc2-c2ccccc21	.	0	-4%	7	.
O=C1NC(=O)N(Cc2ccc(F)cc2)C(=O)/C1=C\c1ccc([N+](=O)[O-])s1	-3%	-79*	-25%	-15	10µM*
COc1ccc(N2C(=O)/C(=C/c3ccc(N(C)C)o3)C(=O)NC2=S)cc1	-2%	0	-8%	-9	?
CCc1ccc(N2C(=O)NC(=O)/C(=C/c3cccn3CCOc3ccc(C)cc3)C2=O)cc1	3%	-24	1%	-10	?
O=C1NC(=O)C(=Cc2ccc(N3CCN(C(=O)c4ccccc4)CC3)c([N+](=O)[O-])c2)C(=O)N1	3%	-62*	-4%	-15	1%
CN(CC(=O)NC(=O)NCc1ccco1)CC(=O)Nc1ccccc1Cl	?	-24	-5%	7	-1%
COc1ccc(/C=C2/C(=O)NC(=O)N(c3ccccc3)C2=O)cc1CN1C(=O)c2ccccc2C1=O	1%	-53*	3%	-12	15%
COc1cc([C@@H]2c3cc4c(cc3[C@@H](OC)[C@H]3COC(=O)[C@H]23)OCO4)cc(OC)c1O	1%	-5	-8%	0	-3%
CN(C)c1ccc(/C=C2/C(=O)NC(=O)N(Cc3ccco3)C2=O)cc1	1%	-58*	-25%	-14	13%
O=C(O)CCn1cc(C=C2C(=O)NC(=S)NC2=O)c(-c2ccccc2)n1	-22%	-91*	-1%	-13	?
CN1C(=O)CC(c2ccccc2)Nc2ccccc21 (configuration not stated)	0%	-6	-6%	1	-2%

Screening results (PubChem BioAssay)
